PubChem BioAssay AID836 (Columbia University Molecular Screening Center, 2007)
About 160 (0.18%) of roughly 91,000 compounds were called active.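 Rule for the calls: active = inhibition above the batch mean plus 3 SD and confirmed as a hit by visual image inspection (cut at about 30% in these data, passing the limit was not always enough); inconclusive = above the inhibition threshold but rejected on visual inspection; inactive = the rest.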 Shown is part of a subset that was picked to be rich in actives.

assay: disruptors of actin filament network in HUVEC – imaging, phalloidin staining, high-content imaging, primary screen (AID 836); details: HUVEC TNFa F-actin phalloidin imaging, at 2 µM, stronger effect = higher value

Row | Structure (SMILES) | inhibition
1 | COc1ccc(CN(C(=O)CSc2nnc(-c3ccc(OC)c(OC)c3)o2)c2ccc(F)cc2)cc1 | 15.5% (inactive)
2 | O=C(Nc1cc(C(F)(F)F)ccc1Cl)c1cc2nc3c(c(C(F)(F)F)n2n1)CCCC3 | 0.6% (inactive)
3 | Cc1nn(Cc2ccccc2Cl)c(C)c1NC(=O)Cn1nc([N+](=O)[O-])c(Cl)c1C | -13.3% (inactive)
4 | CCCCCOC(=O)NCCOC(=O)Nc1ccc(C(=O)OCC)cc1 | 8% (inactive)
5 | CCOC(=O)c1nn(-c2cccc(C)c2)cc1C(=O)c1ccccc1 | 5.4% (inactive)
6 | CCCCOC(=O)Nc1sc2nc(C)cc(C)c2c1-n1cccc1 | 14.1% (inactive)
7 | O=C(Nc1nc(-c2ccncc2)cs1)C1COc2ccccc2O1 (stereo unspecified) | 55.6% (active)
8 | CN(C)Cc1ccccc1C1(O)c2ccccc2CSc2ccccc21 (stereo unspecified) | -10.2% (inactive)
9 | CCOC(=O)NNC(=O)c1ccc(Cl)cc1 | 18% (inactive)
10 | COCCN1C(=O)c2oc3c(C)cc(C)cc3c(=O)c2C1c1cccc(O)c1 (stereo unspecified) | 53.6% (active)
11 | C=CCNC(=S)NNc1ncnc2sc3c(c12)CC(C)(C)OC3 | -11.6% (inactive)
12 | O=C(CCc1ccc(S(=O)(=O)N2CCOCC2)cc1)Nc1ccc2ccccc2c1 | -5% (inactive)
13 | COC(=O)Nc1sc2nc(C)cc(C)c2c1-n1cccc1 | -0.5% (inactive)
14 | O=C(NN1C(=O)C2C3C=CC(C4CC34)C2C1=O)c1ccc(Cl)cc1 (stereo unspecified) | -3.8% (inactive)
15 | NC(=O)C1(N2CCCCC2)CCN(C(=S)Nc2ccc(Cl)cc2)CC1 | -20.4% (inactive)
16 | Cc1nn(-c2ccccc2)c(Cl)c1C(=O)Nc1ccccc1 | -7.8% (inactive)
17 | O=C(CSCc1ccc([N+](=O)[O-])cc1)NCCSCc1ccccc1 | -4.8% (inactive)
18 | O=C(Cc1ccccc1)N/N=C/c1ccc(Cl)cc1Cl | 0.1% (inactive)
19 | Cc1cccc(N(CC(=O)Nc2ccc(-c3nc4ccc(C)cc4s3)cc2)S(C)(=O)=O)c1 | 29.8% (inactive)
20 | O=C(CSc1ccc(/C=N/NC(=O)c2cccc(F)c2)o1)Nc1ccccc1 | 1.1% (inactive)
21 | Cc1ccc(-c2nnc(C)c(N3CC(C)OC(C)C3)n2)cc1 (stereo unspecified) | 9.5% (inactive)
22 | CC(=O)c1cn(CCCCCCCCCCn2cc(C(C)=O)c(=O)[nH]c2=O)c(=O)[nH]c1=O | 6.8% (inactive)
23 | CSCc1cc(N2CCOCC2)nc(SCc2ccc(Cl)cc2Cl)n1 | 3.4% (inactive)

Row | Structure (SMILES) | inhibition
24 | Cc1occc1C(=O)NNC(=S)NCC(C)C | -20.3% (inactive)
25 | Cc1ccc(NC(=S)NC2CCCC2)cc1 | 0.9% (inactive)
26 | CC(CNc1ccc([N+](=O)[O-])cc1)NC(=O)c1ccccc1Br (stereo unspecified) | -6.1% (inactive)
27 | COc1ccc(OC)c2sc(NC(=O)C3COc4ccccc4O3)nc12 (stereo unspecified) | -2.9% (inactive)
28 | COc1ccc([N+](=O)[O-])cc1NC(=O)CCc1ccccc1 | 9.1% (inactive)
29 | O=C(Nc1ccccc1)O/N=C1\CCCCC1c1ccc([N+](=O)[O-])cc1[N+](=O)[O-] (stereo unspecified) | -8.4% (inactive)
30 | CCc1cccc2c(C=C(C#N)C#N)cn(CC(=O)N3CCCCC3)c12 | 9.3% (inactive)
31 | Nc1c(-c2ccc(F)cc2)cnc2ncnn12 | 21.9% (inactive)
32 | CC(=O)NNc1cc(=O)c2c(=O)n(C)c(=O)n(C)c2[nH]1 | -8.3% (inactive)
33 | Cc1ccc(N2CCN(/N=C/c3cccs3)CC2)cc1 | -35.9% (inactive)
34 | O=C(O)c1ccccc1NC(=S)NC(NC(=O)c1ccccc1[N+](=O)[O-])C(Cl)(Cl)Cl (stereo unspecified) | -20.2% (inactive)
35 | c1ccc2c(CSCc3nc4ccccc4[nH]3)cccc2c1 | -12.1% (inactive)
36 | O=C1c2oc3ccc(Br)cc3c(=O)c2C(c2cccc(F)c2)N1CCO (stereo unspecified) | 7.4% (inactive)
37 | CC(C)C(C)NC(=O)COc1ncnc2ccccc12 (stereo unspecified) | 2.1% (inactive)
38 | CC(C)c1ccc(NC(=O)CCN2C(=O)c3ccc([N+](=O)[O-])cc3C2=O)cc1 | -2% (inactive)
39 | Cc1ccccc1OCc1nnc(SCC(=O)N2c3ccccc3Sc3ccc(Cl)cc32)o1 | -79.4% (inactive)
40 | Cc1ccc(C(=O)N/C(=C/C=C/c2ccccc2)C(=O)NCc2ccco2)cc1 | 19.4% (inactive)
41 | FC(F)(F)c1cccc(-c2cc3ccccc3nc2N2CCCC2)c1 | -10% (inactive)
42 | O=C(CN1CCCCCC1)Nc1ccc(Br)cc1Br | 12.8% (inactive)
43 | CCn1c(SC)nc(O)c(C(c2ccc(OC)c(O)c2)c2c(O)nc(SC)n(CC)c2=O)c1=O | 10.2% (inactive)
44 | CCC1(C)Cc2c(sc3nc4n(c(=O)c23)CCCS4)CO1 (stereo unspecified) | -10.6% (inactive)
45 | COc1ccc(C(=O)c2c(C)oc3cc([N+](=O)[O-])c(O)c([N+](=O)[O-])c23)cc1 | 3.1% (inactive)
46 | N#CC1=C(N)N(c2ccc(F)cc2)C(=O)C1 | -25.3% (inactive)

Row | Structure (SMILES) | inhibition
47 | COc1ccc2c(c1OC)C(=O)c1ccccc1C2=O | 1% (inactive)
48 | CC(C)(C)NS(=O)(=O)c1ccc(NC(=O)NC2CCCCC2)cc1 | 2.8% (inactive)
49 | COc1ccc(Oc2c(Cl)cnn(-c3ccccc3)c2=O)cc1 | -7.9% (inactive)
50 | O=C1CN(c2nc(-c3ccccc3)c3cc(Br)ccc3n2)c2ccccc2N1 | -17.8% (inactive)
51 | COc1cc(/C=N\NC(=O)C2C(=O)NCC2c2ccccc2)cc(OC)c1O (stereo unspecified) | 2% (inactive)
52 | O=C(c1ccccc1)c1cc(-c2ccccn2)c(N2CCOCC2)s1 | -8.8% (inactive)
53 | Cc1c(Nc2cc(N3CCCC(C)C3)c3nonc3c2[N+](=O)[O-])c(=O)n(-c2ccccc2)n1C (stereo unspecified) | 3.1% (inactive)
54 | CSc1ccccc1-c1nnc(-c2ccc(Cl)cc2)o1 | -9.7% (inactive)
55 | CCC(=O)OCc1c(C(F)(F)F)nn(C)c1Oc1cccc(C(F)(F)F)c1 | -4% (inactive)
56 | O=C(Nc1ccccc1Cl)O/N=C(/c1ccccc1)c1ccccn1 | -5.5% (inactive)
57 | Cc1ccc(OCC(=O)Nc2cccc3c2CCCC3)cc1C | -5.6% (inactive)
58 | O=C(CSCc1c(Cl)cccc1Cl)NN1C(=O)c2ccccc2C1=O | 11.9% (inactive)
59 | COc1ccc(/C=C(/NC(=O)c2ccc(C)cc2)c2nc3ccccc3[nH]2)cc1OC | 24.6% (inactive)
60 | Cc1cc(=O)oc2cc(OC(C)C(=O)Nc3ccc(N4CCOCC4)cc3)ccc12 (stereo unspecified) | 0.5% (inactive)
61 | CCCCCCOC(=O)NCC(O)c1ccccc1 (stereo unspecified) | 61.8% (active)
62 | Cc1c(C(=O)NCc2ccccc2)cnn1-c1ccccc1 | -6.2% (inactive)
63 | Cc1cc(C)c2c3c(sc2n1)C(c1ccccc1)C(C#N)=C(N)O3 (stereo unspecified) | 7.5% (inactive)
64 | C=CCOc1cccc(CNn2cn[nH]c2=S)c1 | 0.7% (inactive)
65 | COc1cc(/C=C(/NC(=O)c2ccccc2)C(=O)Nc2cccc(O)c2)c([N+](=O)[O-])cc1OC | 7.4% (inactive)
66 | Cc1ccc(-c2csc(N(Cc3ccco3)C(=O)c3cccs3)n2)cc1 | 5.4% (inactive)
67 | CCCCOC(=O)NCN1C(=O)C2C3C=CC(C3)C2C1=O (stereo unspecified) | 11.5% (inactive)
68 | CC(C)(C)c1cc2cccnc2n1Cc1ccccc1 | -13.7% (inactive)
69 | Cc1ccc2nc(Nc3ccccc3O)nc(-c3ccccc3)c2c1 | -0.7% (inactive)

Row | Structure (SMILES) | inhibition
70 | C=CCn1c(SCC(=O)c2c(N)n(C)c(=O)n(C)c2=O)nc2sc(CC)cc2c1=O | 2% (inactive)
71 | O=C(NC1CCN(C(=S)NCc2ccco2)CC1)c1ccc(F)cc1 | 9.8% (inactive)
72 | COc1ccc(/C=N/Nc2nc3ccccc3c(=O)[nH]2)cc1 | 0.1% (inactive)
73 | Cc1cc(OC(=O)c2ccc(Cl)cc2)cc(=O)n1C | 2.4% (inactive)
74 | COc1cccc(NC(=O)C2c3cc(OC)c(OC)cc3C(=O)N(C)C2c2cccnc2)c1 (stereo unspecified) | 29% (inactive)
75 | COC(=O)c1ccc(C2C(Oc3ccccc3C)C(=O)N2CCc2ccc(OC)c(OC)c2)cc1 (stereo unspecified) | 3.1% (inactive)
76 | C=CCOc1c2ccc(C(=O)N(CC)c3ccc(OC)cc3)cc2nn1C | 12.9% (inactive)
77 | COc1cccc(/C=N/NC(=O)c2cccc([N+](=O)[O-])c2)c1OS(=O)(=O)c1ccc(C)cc1 | -0.8% (inactive)
78 | Cc1ccc(NC(=S)N/N=C2/CCCc3c(C)cc(C)cc32)cc1 | 13.9% (inactive)
79 | C=CCn1c(Oc2ccc(C(=O)OC)cc2)nc2c1c(=O)n(C)c(=O)n2C | 13.6% (inactive)
80 | O=C1CCCC2=C1C(c1ccccc1)n1c(s/c(=C/c3cccc(F)c3)c1=O)=N2 (stereo unspecified) | 0.6% (inactive)
81 | N#C/C(=C(/O)Cc1cccc2ccccc12)c1nc2ccccc2s1 | 18.2% (inactive)
82 | Cc1cccc(C)c1NC(=O)c1ccc(CN2CCc3ccccc3C2)cc1 | -19.9% (inactive)
83 | CC(C)NC(=O)NC(=O)COC(=O)c1ccc(NC(=O)CC#N)cc1 | 2% (inactive)
84 | CC1Cc2ccccc2N1CC(=O)Nc1ccc2c(c1)OC(F)(F)O2 (stereo unspecified) | -0.7% (inactive)
85 | Cn1c2c(c(=O)n(C)c1=O)[C@@H]1c3c(ccc4ccccc34)OC[C@@H]1CO2 | 8.1% (inactive)
86 | COCCCNC(NC(=O)c1ccc(C)cc1)C(Cl)(Cl)Cl (stereo unspecified) | -4.7% (inactive)
87 | O=C(Nc1ccc(Cl)cc1)OCc1cc(-c2ccccc2)on1 | -6.9% (inactive)
88 | O=C1c2ccccc2C(=O)N1CC1c2ccccc2CCN1S(=O)(=O)c1ccccc1 (stereo unspecified) | 24.7% (inactive)
89 | O=C(Nc1ccc(-n2ccnc2P(=O)(O)c2ccccc2)cc1)c1ccccc1Br | -15.1% (inactive)
90 | CCOC(=O)C1=C(CN2CCc3ccccc32)NC(=O)NC1c1cc(C)ccc1C (stereo unspecified) | -13.1% (inactive)
91 | COc1cccc(NC(=O)c2nn(C34CC5CC(CC(C5)C3)C4)cc2[N+](=O)[O-])c1 | 14% (inactive)
92 | Cc1[nH]n(-c2ccccc2)c(=O)c1CCOC(=O)c1ccc(C(F)(F)F)cc1 | -0.4% (inactive)

Row | Structure (SMILES) | inhibition
93 | COc1ccc(C(=O)N2CCc3cc(OC)c(OC)cc3C2c2cccc([N+](=O)[O-])c2)cc1 (stereo unspecified) | -0.9% (inactive)
94 | O=C(CNC(=O)c1ccccc1)NCC(=O)OCc1ccc(Cl)cc1 | -29.4% (inactive)
95 | CCC(=O)NC(NCC1CCCO1)C(Cl)(Cl)Cl (stereo unspecified) | -23.7% (inactive)
96 | Cc1ccc(-c2nnc(-n3nnc4ccccc43)c3ccccc23)cc1 | -2% (inactive)
97 | Cc1ccc(N2CCN(C3=NC(=O)/C(=C\c4cccs4)S3)CC2)cc1 | 24.1% (inactive)
98 | O=C(Nc1nc(-c2ccc3c(c2)OCO3)cs1)c1ccncc1 | -6.9% (inactive)
99 | COCCCn1c(SCc2cccc(OC)c2)nc2cc(OC)c(OC)cc2c1=N | 3.7% (inactive)
100 | CCCSc1nsc(N)n1 | 8.5% (inactive)
101 | COc1ccc(O)c(C=Nc2cc(C)on2)c1 | 73.6% (active)
102 | COc1ccccc1C(=O)NN1C(=O)C2C3C=CC(O3)C2C1=O (stereo unspecified) | -1% (inactive)
103 | O=C(COc1ccc(Br)cc1F)NC1CCN(Cc2ccccc2)CC1 | -0.2% (inactive)
104 | Cc1nc(NC2=NC(C(=O)Nc3ccc(Cl)cc3)CC(=O)N2)nc2ccccc12 (stereo unspecified) | 7.9% (inactive)
105 | CCOC(=O)CSc1nc2sc3c(c2c(=O)[nH]1)CC(C)(C)OC3 | 4.9% (inactive)
106 | c1ccc2c(C[n+]3csc4ccccc43)cccc2c1 | 1.4% (inactive)
107 | COc1ccc(-c2csc3nc(-c4ccccc4F)oc(=O)c23)cc1OC | -3.2% (inactive)
108 | O=C(CNC(=O)c1cc2c(s1)CCC2)Nc1ccccc1Br | 9.1% (inactive)
109 | N=c1oc2ccccc2cc1C(=O)N/N=C/c1ccccc1 | -3.7% (inactive)
110 | Cc1ccc(S(=O)(=O)N(CC(=O)NCCSC2CCCCC2)c2ccccc2F)cc1 | 1.5% (inactive)
111 | c1ccc(C2CCC(N3CCC(N4CCCCC4)CC3)CC2)cc1 (stereo unspecified) | 26.6% (inactive)
